Only some compounds are listed: those with a hit (about 3.5% of all), similar ones and a draw of the others.
mHTT-CaM PPI inh: mutant huntingtin-calmodulin interaction inhibitors – biochemical, AlphaScreen, primary screen; 190,000 tested, 3.6% active; inhibition, % at 15 µM; AlphaScreen His-mHTT/GST-CaM binding, luminescence; P42858; AID 1671202, 2021;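 further: 0% = both proteins with DMSO and 100% = one protein alone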
Target sequence (P42858 whole entry, looked up, stated change not applied): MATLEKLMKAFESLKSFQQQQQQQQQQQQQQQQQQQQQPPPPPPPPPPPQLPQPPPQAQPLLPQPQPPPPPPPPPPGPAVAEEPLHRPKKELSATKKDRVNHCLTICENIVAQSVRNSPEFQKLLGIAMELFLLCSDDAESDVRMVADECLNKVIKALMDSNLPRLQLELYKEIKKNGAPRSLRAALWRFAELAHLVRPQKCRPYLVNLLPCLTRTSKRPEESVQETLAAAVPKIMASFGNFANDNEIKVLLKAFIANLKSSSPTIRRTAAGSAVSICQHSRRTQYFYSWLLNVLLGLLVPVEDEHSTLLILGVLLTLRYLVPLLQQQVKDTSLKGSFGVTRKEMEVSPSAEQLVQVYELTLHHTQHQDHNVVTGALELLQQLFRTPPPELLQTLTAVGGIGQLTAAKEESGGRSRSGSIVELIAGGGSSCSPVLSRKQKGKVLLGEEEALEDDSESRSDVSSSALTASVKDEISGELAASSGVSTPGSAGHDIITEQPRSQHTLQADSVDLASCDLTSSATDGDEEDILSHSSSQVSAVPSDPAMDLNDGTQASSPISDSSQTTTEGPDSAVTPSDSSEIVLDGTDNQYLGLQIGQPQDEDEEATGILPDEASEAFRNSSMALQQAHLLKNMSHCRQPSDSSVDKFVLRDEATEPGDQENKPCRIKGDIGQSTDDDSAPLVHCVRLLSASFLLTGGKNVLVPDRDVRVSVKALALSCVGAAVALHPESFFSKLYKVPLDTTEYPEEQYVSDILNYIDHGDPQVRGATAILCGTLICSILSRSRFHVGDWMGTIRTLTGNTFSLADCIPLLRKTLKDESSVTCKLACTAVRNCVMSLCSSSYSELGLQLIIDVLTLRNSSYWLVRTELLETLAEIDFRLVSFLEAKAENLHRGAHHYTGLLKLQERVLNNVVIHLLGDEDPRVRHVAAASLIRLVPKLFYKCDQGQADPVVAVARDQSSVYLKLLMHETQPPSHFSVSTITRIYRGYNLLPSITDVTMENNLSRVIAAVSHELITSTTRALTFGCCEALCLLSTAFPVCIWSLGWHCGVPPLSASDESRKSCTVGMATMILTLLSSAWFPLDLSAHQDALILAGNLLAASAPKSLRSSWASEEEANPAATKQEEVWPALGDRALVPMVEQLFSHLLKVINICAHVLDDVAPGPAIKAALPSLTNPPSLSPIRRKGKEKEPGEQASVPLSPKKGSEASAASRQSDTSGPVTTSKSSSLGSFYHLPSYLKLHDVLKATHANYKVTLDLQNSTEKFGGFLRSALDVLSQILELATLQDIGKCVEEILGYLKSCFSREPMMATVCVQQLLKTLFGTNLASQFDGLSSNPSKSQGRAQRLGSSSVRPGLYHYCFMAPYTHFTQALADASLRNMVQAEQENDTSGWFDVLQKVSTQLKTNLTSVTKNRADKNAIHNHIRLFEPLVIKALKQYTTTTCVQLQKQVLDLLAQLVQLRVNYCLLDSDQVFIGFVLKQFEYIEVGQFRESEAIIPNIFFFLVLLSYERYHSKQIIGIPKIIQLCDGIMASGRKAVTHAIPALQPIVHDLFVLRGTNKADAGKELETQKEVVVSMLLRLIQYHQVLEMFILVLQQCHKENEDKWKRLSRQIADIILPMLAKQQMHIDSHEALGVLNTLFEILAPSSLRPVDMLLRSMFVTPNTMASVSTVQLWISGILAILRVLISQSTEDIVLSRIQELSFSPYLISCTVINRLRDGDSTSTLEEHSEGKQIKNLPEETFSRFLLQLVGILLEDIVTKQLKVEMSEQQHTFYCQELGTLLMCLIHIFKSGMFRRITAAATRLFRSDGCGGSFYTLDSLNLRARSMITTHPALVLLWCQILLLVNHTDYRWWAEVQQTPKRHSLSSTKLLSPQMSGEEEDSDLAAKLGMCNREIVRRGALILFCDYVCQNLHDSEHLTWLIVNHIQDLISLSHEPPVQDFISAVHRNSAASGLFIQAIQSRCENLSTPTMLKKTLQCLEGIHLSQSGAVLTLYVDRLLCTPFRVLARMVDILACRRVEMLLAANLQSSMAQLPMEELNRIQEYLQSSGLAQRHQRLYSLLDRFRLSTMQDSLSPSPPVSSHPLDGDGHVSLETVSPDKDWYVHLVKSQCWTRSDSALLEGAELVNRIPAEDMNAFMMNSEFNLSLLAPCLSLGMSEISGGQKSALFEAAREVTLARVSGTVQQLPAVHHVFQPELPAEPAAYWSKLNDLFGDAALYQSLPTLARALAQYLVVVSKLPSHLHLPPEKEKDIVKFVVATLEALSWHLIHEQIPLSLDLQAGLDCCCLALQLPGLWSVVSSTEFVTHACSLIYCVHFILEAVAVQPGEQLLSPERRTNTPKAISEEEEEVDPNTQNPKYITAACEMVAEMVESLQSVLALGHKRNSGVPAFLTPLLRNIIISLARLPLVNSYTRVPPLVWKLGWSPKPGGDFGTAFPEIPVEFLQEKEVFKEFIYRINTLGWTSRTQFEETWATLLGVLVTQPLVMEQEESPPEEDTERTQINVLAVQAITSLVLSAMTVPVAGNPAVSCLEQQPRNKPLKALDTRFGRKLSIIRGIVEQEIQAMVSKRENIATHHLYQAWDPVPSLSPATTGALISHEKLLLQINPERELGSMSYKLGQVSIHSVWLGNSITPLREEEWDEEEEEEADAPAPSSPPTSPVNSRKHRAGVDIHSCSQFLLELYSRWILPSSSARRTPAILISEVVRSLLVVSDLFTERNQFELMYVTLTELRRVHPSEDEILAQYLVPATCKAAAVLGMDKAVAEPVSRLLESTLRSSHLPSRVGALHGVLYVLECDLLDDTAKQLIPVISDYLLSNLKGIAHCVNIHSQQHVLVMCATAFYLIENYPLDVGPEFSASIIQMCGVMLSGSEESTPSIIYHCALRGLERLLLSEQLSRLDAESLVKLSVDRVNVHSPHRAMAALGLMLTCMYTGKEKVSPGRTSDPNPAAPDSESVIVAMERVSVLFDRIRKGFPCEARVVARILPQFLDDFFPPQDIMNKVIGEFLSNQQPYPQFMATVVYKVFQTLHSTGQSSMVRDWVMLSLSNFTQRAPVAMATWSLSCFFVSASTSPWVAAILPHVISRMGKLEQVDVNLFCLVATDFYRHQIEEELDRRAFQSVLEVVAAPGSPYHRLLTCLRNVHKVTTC
Pf apPOL inh: Pf-apPOL inhibitors, biochemical, fluorescence | Plasmodium falciparum apicoplast DNA polymerase (apPOL) | Recombinant Pf-apPOL, molecular beacon fluorescence, 1.5 h | inhibition, % at 10 µM | 210,000 tested, 0.25% active
* hit, by the source's call. No stated cut-off is given here; in the data, active means inhibition above about 50%; inactive means the rest.

For O=C1/C(=C/C=C/c2ccco2)CC/C1=C\C=C\c1ccco1 the results were mHTT-CaM PPI inh 84* and Pf apPOL inh 1.
For COc1ccc(-c2cn3c4c(=O)n(C)c(=O)n(C)c4nc3n2-c2ccc(OC)c(OC)c2)cc1 the results were mHTT-CaM PPI inh -1 and Pf apPOL inh -5.
For Oc1ccc(C2Oc3ccccc3C3CC(c4cccs4)=NN32)cc1 (stereo not given) the results were mHTT-CaM PPI inh 51* and Pf apPOL inh -6.
For CCOc1ccccc1C1C(C#N)=C(N)Oc2cc(N(C)C)ccc21 (stereo not given) the results were mHTT-CaM PPI inh 61* and Pf apPOL inh -5.
CC(O)(CNC(=O)c1cnccn1)c1cccs1 (stereo not given) was read as mHTT-CaM PPI inh -17 and Pf apPOL inh -3.
Screening COc1cc(/C=C2/SC(=N)NC2=O)ccc1OCc1ccc(C)cc1 returned mHTT-CaM PPI inh 59* and Pf apPOL inh 3.
Screening CC(C)C(=O)N(C)CC(=O)N1N=C(c2ccc(F)cc2)CC1c1ccccc1 (stereo not given) returned mHTT-CaM PPI inh 17 and Pf apPOL inh -3.
`CC(=O)NC1=C(N2CCN(c3ccccc3)CC2)C(=O)c2ccccc2C1=O` gave mHTT-CaM PPI inh 45 and Pf apPOL inh -7.
`Cc1nc(-c2ccncc2)nc2c1CCC(=O)N2Cc1ccco1` gave mHTT-CaM PPI inh 22 and Pf apPOL inh -8.
Screening OC(COCC1CC2CCC1C2)CN1CCc2ccccc2C1 (stereo not given) returned mHTT-CaM PPI inh -2 and Pf apPOL inh 0.
O=C(c1ccc(Sc2cccc(Cl)c2)c([N+](=O)[O-])c1)N1CCC2(CC1)OCCO2 was read as mHTT-CaM PPI inh 60* and Pf apPOL inh -8.
For Cc1nc(-c2nnc(NC(=O)c3cc(Cl)cc(Cl)c3)o2)cs1 the results were mHTT-CaM PPI inh 31 and Pf apPOL inh 9.
`COc1ccc(-c2cc(-c3ccccc3)nc3nc4ccccc4c(=O)n23)cc1` gave mHTT-CaM PPI inh 24 and Pf apPOL inh 0.
`Cn1c(N2CCC(C(=O)NCc3cccs3)CC2)cc(=O)n(C)c1=O` gave mHTT-CaM PPI inh 40 and Pf apPOL inh -2.
Screening O=C(Nc1nnc(-c2ccsc2)o1)c1ccccc1F returned mHTT-CaM PPI inh 40 and Pf apPOL inh -5.
Screening Cc1ccc(-n2ccnc(NC(=O)c3cccc(F)c3)c2=O)cc1C returned mHTT-CaM PPI inh 12 and Pf apPOL inh -1.
Screening COc1cccc(C2C3=C(Nc4ncnn42)c2ccccc2OC3c2cccc(F)c2)c1 (stereo not given) returned mHTT-CaM PPI inh 37 and Pf apPOL inh -4.
`O=C1CSC(c2ccc([N+](=O)[O-])cc2)N1c1ccc(Oc2ccccc2)cc1` (stereo not given) gave mHTT-CaM PPI inh 75* and Pf apPOL inh -2.
CC(=O)N1CCc2[nH]c3ccc(C(=O)N(C)c4cccc(Cl)c4)cc3c2C1 was read as mHTT-CaM PPI inh 50* and Pf apPOL inh -6.
Screening O=Cc1[nH]c2ccccc2c1Nc1ccc([N+](=O)[O-])cc1 returned mHTT-CaM PPI inh 100* and Pf apPOL inh -2.
For COc1ccc(CN(CCC(c2ccccc2OC)C2CCOC(C)(C)C2)C(C)=O)cc1 (stereo not given) the results were mHTT-CaM PPI inh 22 and Pf apPOL inh -3.
For C=C(C)CC1Nc2ccccc2NC1CC(=C)C (stereo not given) the results were mHTT-CaM PPI inh 56*.
Screening COc1ccccc1C1N(c2ccc(Cl)c(Cl)c2)C(=O)N2CCCN12 (stereo not given) returned mHTT-CaM PPI inh 100* and Pf apPOL inh -2.
Screening COc1cccc(C2C=C(c3ccc(Br)cc3)Nc3nnnn32)c1OC (stereo not given) returned mHTT-CaM PPI inh 2 and Pf apPOL inh -3.
CCCOc1cccc(C(=O)Nc2ccc(OC)cc2OC)c1 was read as mHTT-CaM PPI inh -5 and Pf apPOL inh -4.
Screening O=C(NCCCn1ccnc1)c1ccc(C(=O)NCCCn2ccnc2)cc1 returned mHTT-CaM PPI inh 0 and Pf apPOL inh 0.
Screening CN(CC(=O)N1N=C(c2cccs2)CC1c1ccccc1Cl)C(=O)C1CCC1 (stereo not given) returned mHTT-CaM PPI inh 26 and Pf apPOL inh 3.
For CC(=O)CC1c2cc(F)ccc2C=C(c2ccsc2)N1c1ccc(C#CC2(O)CCCCC2)cc1 (stereo not given) the results were mHTT-CaM PPI inh -12 and Pf apPOL inh -8.
Screening COc1cc(/C=C2/SC(=N)NC2=O)ccc1OCc1ccc([N+](=O)[O-])cc1 returned mHTT-CaM PPI inh 20 and Pf apPOL inh -4.
Screening COc1ccc(NC(=O)[C@@H]2CC=C[C@@H]3CCN(Cc4ccc(Cl)c(Cl)c4)C(=O)[C@@H]32)cc1 returned mHTT-CaM PPI inh 96* and Pf apPOL inh -6.
`CCn1c(C2CCN(Cc3ccccn3)C2)nc2cccnc21` (stereo not given) gave mHTT-CaM PPI inh 100* and Pf apPOL inh -44.
Screening COc1ccc(C2C(C#N)=C(N)Oc3n[nH]c(-c4ccccn4)c32)c(OC)c1OC (stereo not given) returned mHTT-CaM PPI inh 34 and Pf apPOL inh -3.
For C#CCOCC1CCN(C(=O)Cc2noc3ccccc23)CC1 the results were mHTT-CaM PPI inh 20 and Pf apPOL inh -2.
Cc1ccc(CNC(=O)N2CCc3c(c(-c4nc(Cc5ccccc5)no4)nn3C)C2)cc1 was read as mHTT-CaM PPI inh 11 and Pf apPOL inh -3.
Screening O=C(Nc1ccccc1Cl)N1CCCC1c1ccc(F)cc1 (stereo not given) returned mHTT-CaM PPI inh -11 and Pf apPOL inh -8.
Cc1ccccc1C1=N/C(=C\c2cccn2C)C(=O)O1 was read as mHTT-CaM PPI inh 19 and Pf apPOL inh 5.
Screening O=C(Oc1ccc2c3c(c(=O)oc2c1)CCCC3)c1ccccc1 returned mHTT-CaM PPI inh 0 and Pf apPOL inh 3.
O=C(Nc1nc(NC(=O)c2ccccc2)n(-c2ccccc2)n1)c1ccccc1 was read as mHTT-CaM PPI inh 89* and Pf apPOL inh -3.
`C=CS(=O)(=O)N(Cc1ccc(F)cc1)C(=C)C(=O)OC` gave mHTT-CaM PPI inh 12 and Pf apPOL inh -1.
`CCOc1ccc(C2CC(c3cccc(OC)c3)n3nc(N)nc3N2)cc1` (stereo not given) gave mHTT-CaM PPI inh 16 and Pf apPOL inh -5.
For CC1(C)CC(=O)C(C=Nc2ccc(Cl)cc2C(F)(F)F)=C(O)C1 the results were mHTT-CaM PPI inh -2 and Pf apPOL inh 5.
For COc1cccc(/C=C2/C(=O)N(c3cccc(Cl)c3)N=C2C)c1 the results were mHTT-CaM PPI inh 96* and Pf apPOL inh -3.
COc1ccc(OC)c(Nc2nc(-c3cccc([N+](=O)[O-])c3)cs2)c1 was read as mHTT-CaM PPI inh 4 and Pf apPOL inh 3.
CS(=O)(=O)c1ccc(-c2ccc(NC(=O)c3cccs3)cc2)nn1 was read as mHTT-CaM PPI inh -15 and Pf apPOL inh -3.
COc1ccc(OC)c(NC(=O)c2cc(C)n(CCN(C)C)c2C)c1 was read as mHTT-CaM PPI inh 23 and Pf apPOL inh -1.
Screening COc1ccc(-c2cc(C(F)(F)F)n3ncc(C(=O)N4CCCC4)c3n2)cc1 returned mHTT-CaM PPI inh -6 and Pf apPOL inh -7.
CCCN1CC=C2C(C#N)=C(N)C(C#N)(C#N)C(c3ccccc3Cl)C2C1 (stereo not given) was read as mHTT-CaM PPI inh 38 and Pf apPOL inh -2.
For CCN1c2ccccc2-n2cccc2C12CCN(C(=O)Nc1cc(C)ccc1C)CC2 the results were mHTT-CaM PPI inh 0 and Pf apPOL inh -2.
Screening CN(CC(=O)N1CCc2ccccc21)S(=O)(=O)c1ccc2[nH]c3c(c2c1)CCCC3 returned mHTT-CaM PPI inh 5 and Pf apPOL inh -2.
Screening O=[N+]([O-])c1ccc(SCc2ccco2)c2cccnc12 returned mHTT-CaM PPI inh 100* and Pf apPOL inh -6.
`Cn1cc2c3c(cccc31)CN(C(=O)C1CCCCC1)CC2` gave mHTT-CaM PPI inh 62* and Pf apPOL inh -6.

Source: PubChem
